Inconclusive results are not listed. Activity calls are given as the source filed them. Unless noted, calls follow the shape of the dose curve; as a rule, active = well fitted curve in the direction sought with a large enough effect; inconclusive = small, poorly fitted or top-dose-only effect, or another doubt; inactive = no such curve, though single readings can be large; an effect the other way counts as inactive or inconclusive.
Assays:
[1] = Validation of Assay for Modulators of Lamin A Splicing (AID 1459; active = well fitted curve in the direction sought with a large enough effect in the signal ratio; the % refers to the signal ratio;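 also: cells exposed to compound for two days before reading; 0% is about no effect; ratio rise marks activators and ratio drop marks inhibitors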)
How it was run: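 Splicing correction is reported by an EGFP-containing lamin A minigene in stably transfected S3 HeLa cells, while DsRed2 controls for viability and nonspecific signal. Cells are exposed to compounds for 48 hrs before the GFP over RFP ratio is taken.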

[2] = biological target: DNA repair nuclease/redox regulator APEX1 (Homo sapiens) (UniProt P27695); assay: qHTS Validation Assay for Inhibitors of the Human Apurinic/apyrimidinic Endonuclease 1 (APE1) (AID 1705;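 also: TAMRA fluorescence gain over two minutes as APE1 cuts a quenched THF abasic duplex; % is scaled to controls: 0 for no effect and ±100 for the full control effect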)
How it was run: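 Endonuclease activity of human APE1 is followed as dequenching when the enzyme incises a tetrahydrofuran abasic site in a short duplex labelled 5'-TAMRA/3'-BHQ-2 (50 nM final), after 15 min enzyme–compound preincubation at room temperature.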

[3] = biological target: Endonuclease 4 (Escherichia coli (strain K12)) (UniProt P0A6C1); assay: Counterscreen for APE1 Inhibitors: qHTS Validation Assay for Inhibitors of Endonuclease IV (AID 1708); also: % is scaled to controls: 0 for no effect and ±100 for the full control effect
How it was run: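 E. coli EndoIV at 2 nM final, preincubated 15 min at room temperature with compound, then 50 nM TAMRA/BHQ-2 THF abasic-site duplex added. Buffer: 50 mM Tris-HCl pH 7.5, 50 mM NaCl, 2 mM MgCl2, 1 mM DTT, 0.01% Tween-20. Kinetic fluorescence increase, third minus first read.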

[4] = qHTS for differential inhibitors of proliferation of Plasmodium falciparum line 7G8 (AID 1815);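 also: potency is read from the fitted curve at half-maximal effect; parasite growth measured after three days of incubation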
[5] = qHTS for differential inhibitors of proliferation of Plasmodium falciparum line GB4 (AID 1816); settings: Potency: Plasmodium falciparum GB4 proliferation inhibition;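 also: potency is read from the fitted curve at half-maximal effect; parasite growth measured after 72 h incubation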
[6] = qHTS for differential inhibitors of proliferation of Plasmodium falciparum line 3D7 (AID 1876); also: potency is read from the fitted curve at half-maximal effect
[7] = qHTS for differential inhibitors of proliferation of Plasmodium falciparum line Dd2 (AID 1882); settings: Potency: Plasmodium falciparum Dd2 proliferation inhibition; also: potency is read from the fitted curve at half-maximal effect; nearly all actives have a fitted effect of over 65% in size
How it was run: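 Dd2-infected erythrocytes (0.3% parasitemia, 2.5% hematocrit final) incubated with compound 72 h at 37 C, 5% CO2; lysed with saponin/Triton buffer containing SYBR Green I, incubated overnight in the dark, then read by fluorescence (485/535 nm). Normalized to 0.29 uM artemisinin and DMSO.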

[8] = qHTS for differential inhibitors of proliferation of Plasmodium falciparum line W2 (AID 1883); settings: Potency: Plasmodium falciparum W2 proliferation inhibition;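 also: potency is read from the fitted curve at half-maximal effect; parasites grown with compound for 72 h before lysis and staining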
[9] = qHTS for differential inhibitors of proliferation of Plasmodium falciparum line HB3 (AID 1886); settings: Potency: Plasmodium falciparum HB3 proliferation inhibition;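 also: potency is read from the fitted curve at half-maximal effect; parasites grown with compound for 72 h before SYBR Green readout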
[10] = biological target: Ferritin light chain (Equus caballus) (UniProt P02791); assay: qHTS Validation Assay for Identification of Novel General Anesthetics (AID 2323); also: % is scaled to controls: 0 for no effect and ±100 for the full control effect
How it was run: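 Apoferritin from horse spleen (10 uM) was mixed with 1-aminoanthracene at 50% saturation in PBS, then compounds were added. After 10 min at room temperature, fluorescence was read (ex 380 nm, em 535 nm) and normalized to free-probe and complex controls.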

[11] = biological target: ATP-dependent DNA helicase Q1 (Homo sapiens) (UniProt P46063); assay: qHTS Validation Assay for Inhibitors of RecQ-Like Dna Helicase 1 (RECQ1) (AID 2353);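 also: plate controls were DMSO vehicle for no effect and enzyme-free control for full effect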
How it was run: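 50 nM RECQ1T1 preincubated 15 min with compound in Tris pH 8.0 buffer with MgCl2, DTT, Tween-20 and 2.5 ug/ml poly(dI-dC); started with 200 nM TAMRA/BHQ-2 forked duplex and 2 mM ATP. Unwinding read as fluorescence (525/598 nm), two reads 2 h apart.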

[12] = biological target: RecQ-like DNA helicase BLM (Homo sapiens) (UniProt P54132); assay: qHTS Validation Assay for Inhibitors of Bloom's syndrome helicase (BLM) (AID 2364);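 also: plate controls were DMSO vehicle for no effect and enzyme-free control for full effect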
How it was run: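 50 nM BLM preincubated 15 min at room temperature with compound in pH 8.0 Tris buffer containing 2.5 ug/ml poly(dI-dC); started with 200 nM TAMRA/BHQ-2 forked duplex and 2 mM ATP (final). Unwinding read as TAMRA fluorescence increase, two reads 2 h apart.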

[13] = Validation screen for small molecules that induce DNA re-replication in MCF 10A normal breast cells (AID 463097); also: 0% is about no effect; nearly all actives have a fitted effect of over 60% in size
How it was run: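 DNA re-replication was detected as a rise in nuclei with elevated Hoechst fluorescence after a 48 hr compound exposure of MCF 10A cells at 37 C.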

[14] = biological target: M-phase phosphoprotein 8 (Homo sapiens) (UniProt Q99549); assay: qHTS Validation Assay for Inhibitors for MPP8 Chromodomain Interactions with Methylated Histone Tails (AID 488949);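 also: AlphaScreen signal from MPP8 chromodomain bound to biotinylated H3K9me3 peptide; top concentration of the series differs between compounds; % is scaled to controls: 0 for no effect and ±100 for the full control effect; nearly all actives have a fitted effect of over 55% in size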
How it was run: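 Disruption of the preformed MPP8–trimethyl-H3K9 peptide complex (both 50 nM, 30 min, RT) is measured after 30 min compound exposure, using AlphaScreen proximity beads; aurintricarboxylic acid titration serves as plate control.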

[15] = biological target: Thyrotropin receptor (Homo sapiens) (UniProt P16473); assay: qHTS Assay for Antagonists of the Thyroid Stimulating Hormone Receptor (AID 488980); also: 0% is about no effect
How it was run: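 Cells expressing human TSHR (HEK293) are dispensed in HBSS/HEPES containing 70 uM RO 20-1724, compound is added, then TSH at EC80 (4 nM final). Antibody in lysis buffer follows, 30 minutes at room temperature before HTRF detection.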

[16] = biological target: Thyrotropin-releasing hormone receptor (Homo sapiens) (UniProt P34981); assay: qHTS for Small Molecule Agonists and Allosteric Enhancers of Human TRH Receptor: Validation Screen for Agonists (AID 493127;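 active = calcium activation more than 3 SD above the typical response in the agonist read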; also: 0% is about no effect); settings: TRH receptor agonist cell assay; at 2 µM; active compounds read high
How it was run: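 TRHR cells loaded with fluo-8 calcium dye; FDSS kinetic fluorescence (Ex 480/Em 530) read at 1 s/cycle after 23 nL compound addition. Agonist-mode calcium response recorded before the 10 nM TRH (EC20) addition.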

[17] = biological target: Galactokinase (Homo sapiens) (UniProt P51570); assay: qHTS Validation Assay for Inhibitors of Human Galactokinase (GALK) (AID 493189); also: 0% is about no effect
How it was run: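 Compounds were pin-transferred into ATP buffer, then GALK-galactose mix was added (final 5 nM enzyme, 100 uM galactose, 35 uM ATP). After 1 h at room temperature, remaining ATP was measured luminescently.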

[18] = Validation screen for small molecules that induce DNA re-replication in SW480 colon adenocarcinoma cells (AID 504364); also: 0% is about no effect
How it was run: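 SW480 cells (250/well) exposed 48 h at 37 C, 5% CO2, then Hoechst-stained 40 min. Nuclear DNA content imaged by fluorescence scanning (405 nm excitation, 500-530 nm emission); re-replication scored as increased nuclei with elevated intensity.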

[19] = biological target: Voltage-gated inwardly rectifying potassium channel KCNH2 (Homo sapiens) (UniProt Q12809); assay: qHTS Assay for Small Molecule Inhibitors of the Human hERG Channel Activity (AID 588834);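 also: top concentration of the series differs between compounds; % is scaled to controls: 0 for no effect and ±100 for the full control effect; lower thallium flux fluorescence means stronger hERG block; nearly all actives have a fitted effect of over 50% in size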
How it was run: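 Measured: FluxOR fluorescence after thallium stimulation in U2OS cells transduced with hERG by baculovirus. Compounds pre-incubated around 10 min; medium Opti-MEM with 2% FCS. AC50 from Hill equation.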

[20] = test system: Zika virus NS2B-NS3 protease; assay: Primary screen GU AMC qHTS for Zika virus inhibitors (AID 1347154);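 also: 0% = no-inhibitor control and -100% = no-enzyme control; nearly all actives have a fitted effect of over 70% in size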
How it was run: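 Unlinked Zika NS2B hydrophilic domain–NS3 protease complex at 25 nM in 10 mM Tris-HCl pH 8.0, 0.01% Tween 20, with an AMC peptide substrate. Fluorescence change (340/450 nm) over 15 min at room temperature, normalized to controls, fitted to 4-parameter Hill.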

[21] = AP1 Signaling Pathway (AID 357; active = well fitted curve in either direction with a large enough effect, not every such curve was filed as active; also: % is scaled to controls: 0 for no effect and ±100 for the full control effect); settings: ME-180 AP-1-bla reporter, EGF-induced, beta-lactamase ratio, 5 h; at 38 µM (top of the series)
How it was run: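 Titration-series screen for positive or negative modulators of EC50 EGF-induced signaling in ME-180 cells carrying an AP-1-driven beta-lactamase reporter. After 5 hours at 37 degrees Celsius, CCF4 460nm/530nm emission ratio gave %Activity; AC50 values derived.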

[22] = biological target: Cytochrome P450 1A2 (Homo sapiens) (UniProt P05177); assay: p450-cyp1a2 (AID 410; calls by dose curve;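 also: -100% = full effect of reference inhibitor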)
How it was run: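 20nM CYP1A2 with 100uM Luciferin-ME (at Km) in 100mM KPO4; compound preincubated 10 min, NADPH regeneration added, 60 min at room temperature. Luciferin quantified by luminescence after detection reagent; normalized to 57 uM furafylline.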

[23] = NFAT Signaling Pathway (AID 444; active = well fitted curve in either direction with a large enough effect, not every such curve was filed as active); settings: Jurkat NFAT-bla M1, carbachol, beta-lactamase ratio, 5 h; at 38 µM (top of the series)
How it was run: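 Jurkat cells with NFAT-driven β-lactamase reporter and co-expressed M1 receptor, stimulated with carbachol (final 1 uM, ~EC50), compound titration, 5 h at 37 °C. CCF4 loaded 1 h at RT; 460/530 nm ratio gave %activity and AC50.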

[24] = Stat Signaling Pathway (AID 446; active = well fitted curve in either direction with a large enough effect, not every such curve was filed as active); settings: ME-180 SIE beta-lactamase reporter, IL-6 stimulated, 5 h; at 38 µM (top of the series)
How it was run: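 Reporter line: ME-180 cervical carcinoma, SIE-beta-lactamase. Treatment: compound with 40 pM IL-6, 5 hrs, 37 C, in low-serum OPTI-MEM with 10 mM HEPES pH 7.3. Detection: 460/530 nm fluorescence.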

[25] = biological target: Glucocorticoid receptor (Homo sapiens) (UniProt P04150); assay: GR-GFP Redistribution (AID 450;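 active = compounds whose dose series gives a full or clear partial fitted curve of increased nuclear translocation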; also: potency is read from the fitted curve at half-maximal effect); settings: U2OS GR-GFP nuclear translocation, laser cytometry, 2 h
[26] = biological target: Glucocorticoid receptor (Homo sapiens) (UniProt P04150); assay: GR-EFC Redistribution (AID 451; calls by dose curve; also: potency is read from the fitted curve at half-maximal effect); settings: CHO-K1 GR-EFC translocation, beta-gal luminescence, 2 h
How it was run: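 CHO-K1 cells expressing nuclear EA and GR-ED fragments of b-gal; compounds titrated up to 46 uM final, 2 h at 37 C. GR nuclear translocation read as complemented b-gal luminescence after 1 h RT detection.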

[27] = biological target: Mitogen-activated protein kinase 10 (Mus musculus) (UniProt Q61831); assay: JNK3 AlphaScreen Assay (AID 530; active = well fitted curve in either direction with a large enough effect, not every such curve was filed as active)
How it was run: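 Pre-activated (IL-1β/TNFα) JNK3 in HepG2 lysates phosphorylates biotin-GST-cJun(1-79), 10 uM ATP; anti-phospho-cJun(Ser73) AlphaScreen read at room temperature, pH 7.6 Tris buffer. Compounds pre-incubated 15 min as titrations.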

[28] = biological target: 3',5'-cyclic-AMP phosphodiesterase 4B (Homo sapiens) (UniProt Q07343); assay: qHTS Assay for Inhibitors of PDE-IV (AID 607; active = well fitted activation curve with a large enough effect in the main read-out, with a control signal flat, not every such curve was filed as active; also: % of control where 0% means no effect)
How it was run: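 Cell-based read-out of cAMP via a modified cyclic nucleotide-gated channel and membrane potential dye (535/590 nm) in HEK293 cells expressing PDE4 endogenously. Compounds tested up to 22.9 uM final; 100 uM RO 20-1724 reference.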

[29] = biological target: Cytochrome P450 3A4 (Homo sapiens) (UniProt P08684); assay: qHTS Assay for Activators of Cytochrome P450 3A4 (AID 885); also: nearly all actives have a fitted effect of over 65% in size
How it was run: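 Signal was normalized against complete inhibition by 57 uM ketoconazole. The reaction used 20nM CYP3A4 with 25uM Luciferin-PPXE, 10-min compound preincubation and a 60-min NADPH-supported step at RT.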

[30] = biological target: Cytochrome P450 2D6 (Homo sapiens) (UniProt P10635); assay: qHTS Assay for Inhibitors and Substrates of Cytochrome P450 2D6 (AID 891);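 also: luciferin methyl ether substrate demethylated by CYP2D6 with NADPH regeneration; % is scaled to controls: 0 for no effect and ±100 for the full control effect; nearly all actives have a fitted effect of over 60% in size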
How it was run: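 Human CYP2D6 (5 nM) with 30 uM Luciferin-ME EGE (at Km) in 100 mM KPO4, compound preincubated 10 min, then NADPH regeneration system for 60 min at room temperature. Luciferin read by luminescence; normalized to 1.43 uM quinidine.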

[31] = biological target: DNA dC->dU-editing enzyme APOBEC-3G (Homo sapiens) (UniProt Q9HC16); assay: qHTS for inhibitors of Vif-A3G interactions: Validation (AID 588379); also: 0% is about no effect
How it was run: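 HeLa cells stably expressing Vif and A3G-eYFP, 700 cells/well, incubated overnight at 37 deg C, then exposed to compound overnight at 37 deg C. Inhibition of Vif-mediated degradation read as increased yellow fluorescence (Ex 488/Em 500-530) by laser-scanning cytometry.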

[32] = Cell Viability qHTS for small molecule stabilizers of the endoplasmic reticulum resident proteome (AID 1508629); settings: cell viability counter-screen, 100 nM thapsigargin for final 4 h

Chain of Glucocorticoid receptor (Homo sapiens) (P04150 whole entry, looked up, the tested form may be a part): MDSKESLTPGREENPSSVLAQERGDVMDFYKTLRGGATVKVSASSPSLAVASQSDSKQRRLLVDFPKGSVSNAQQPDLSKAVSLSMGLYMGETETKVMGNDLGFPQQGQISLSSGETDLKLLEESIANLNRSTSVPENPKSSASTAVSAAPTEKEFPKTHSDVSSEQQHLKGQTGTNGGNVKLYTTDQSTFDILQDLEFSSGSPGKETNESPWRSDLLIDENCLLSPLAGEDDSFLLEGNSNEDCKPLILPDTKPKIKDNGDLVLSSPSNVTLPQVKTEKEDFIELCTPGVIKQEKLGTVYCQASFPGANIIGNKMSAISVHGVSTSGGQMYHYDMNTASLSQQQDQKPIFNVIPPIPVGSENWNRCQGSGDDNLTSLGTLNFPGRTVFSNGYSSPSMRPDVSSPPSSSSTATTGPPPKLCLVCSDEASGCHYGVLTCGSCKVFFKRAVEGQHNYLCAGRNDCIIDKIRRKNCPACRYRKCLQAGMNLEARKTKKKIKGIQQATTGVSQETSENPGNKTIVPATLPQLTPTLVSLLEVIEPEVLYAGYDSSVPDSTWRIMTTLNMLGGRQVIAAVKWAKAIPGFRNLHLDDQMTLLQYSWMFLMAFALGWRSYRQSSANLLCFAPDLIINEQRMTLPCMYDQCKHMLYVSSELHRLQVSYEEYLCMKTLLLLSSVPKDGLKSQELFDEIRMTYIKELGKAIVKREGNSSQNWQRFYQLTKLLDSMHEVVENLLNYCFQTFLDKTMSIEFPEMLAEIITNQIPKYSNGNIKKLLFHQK
Chain of 3',5'-cyclic-AMP phosphodiesterase 4B (Homo sapiens) (Q07343 whole entry, looked up): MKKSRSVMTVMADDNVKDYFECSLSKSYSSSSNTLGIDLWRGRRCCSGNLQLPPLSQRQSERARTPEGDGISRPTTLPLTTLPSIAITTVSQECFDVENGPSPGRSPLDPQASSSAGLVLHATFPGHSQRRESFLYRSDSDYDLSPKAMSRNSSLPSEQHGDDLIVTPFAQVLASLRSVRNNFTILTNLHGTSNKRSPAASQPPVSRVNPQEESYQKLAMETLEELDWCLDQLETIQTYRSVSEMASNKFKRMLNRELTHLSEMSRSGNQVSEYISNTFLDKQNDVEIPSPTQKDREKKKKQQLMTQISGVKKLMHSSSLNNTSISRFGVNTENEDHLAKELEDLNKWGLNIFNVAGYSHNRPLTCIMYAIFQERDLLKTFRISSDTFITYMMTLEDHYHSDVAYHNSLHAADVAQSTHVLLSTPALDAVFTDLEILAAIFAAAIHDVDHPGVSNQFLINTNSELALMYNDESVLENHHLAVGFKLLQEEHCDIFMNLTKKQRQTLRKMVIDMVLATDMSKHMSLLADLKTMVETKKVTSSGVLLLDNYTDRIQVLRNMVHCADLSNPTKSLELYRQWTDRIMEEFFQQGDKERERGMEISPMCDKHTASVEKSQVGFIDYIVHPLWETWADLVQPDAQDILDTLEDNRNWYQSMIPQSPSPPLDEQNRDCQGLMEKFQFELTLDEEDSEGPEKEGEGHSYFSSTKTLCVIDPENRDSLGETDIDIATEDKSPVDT
Chain of Cytochrome P450 3A4 (Homo sapiens) (P08684 whole entry, looked up): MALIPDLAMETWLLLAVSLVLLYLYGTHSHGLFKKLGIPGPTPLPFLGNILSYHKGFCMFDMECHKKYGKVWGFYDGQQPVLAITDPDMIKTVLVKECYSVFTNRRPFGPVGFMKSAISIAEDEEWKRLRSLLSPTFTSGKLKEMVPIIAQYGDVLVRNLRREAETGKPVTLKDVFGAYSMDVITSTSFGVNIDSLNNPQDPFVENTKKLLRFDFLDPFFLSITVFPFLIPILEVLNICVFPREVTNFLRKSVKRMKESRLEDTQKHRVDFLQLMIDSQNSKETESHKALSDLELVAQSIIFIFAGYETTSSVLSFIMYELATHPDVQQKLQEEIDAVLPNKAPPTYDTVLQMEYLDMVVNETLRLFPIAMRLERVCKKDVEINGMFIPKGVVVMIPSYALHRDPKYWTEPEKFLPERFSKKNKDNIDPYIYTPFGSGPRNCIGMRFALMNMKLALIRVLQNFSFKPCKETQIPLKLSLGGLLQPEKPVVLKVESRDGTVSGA
Chain of RecQ-like DNA helicase BLM (Homo sapiens) (P54132 whole entry, looked up): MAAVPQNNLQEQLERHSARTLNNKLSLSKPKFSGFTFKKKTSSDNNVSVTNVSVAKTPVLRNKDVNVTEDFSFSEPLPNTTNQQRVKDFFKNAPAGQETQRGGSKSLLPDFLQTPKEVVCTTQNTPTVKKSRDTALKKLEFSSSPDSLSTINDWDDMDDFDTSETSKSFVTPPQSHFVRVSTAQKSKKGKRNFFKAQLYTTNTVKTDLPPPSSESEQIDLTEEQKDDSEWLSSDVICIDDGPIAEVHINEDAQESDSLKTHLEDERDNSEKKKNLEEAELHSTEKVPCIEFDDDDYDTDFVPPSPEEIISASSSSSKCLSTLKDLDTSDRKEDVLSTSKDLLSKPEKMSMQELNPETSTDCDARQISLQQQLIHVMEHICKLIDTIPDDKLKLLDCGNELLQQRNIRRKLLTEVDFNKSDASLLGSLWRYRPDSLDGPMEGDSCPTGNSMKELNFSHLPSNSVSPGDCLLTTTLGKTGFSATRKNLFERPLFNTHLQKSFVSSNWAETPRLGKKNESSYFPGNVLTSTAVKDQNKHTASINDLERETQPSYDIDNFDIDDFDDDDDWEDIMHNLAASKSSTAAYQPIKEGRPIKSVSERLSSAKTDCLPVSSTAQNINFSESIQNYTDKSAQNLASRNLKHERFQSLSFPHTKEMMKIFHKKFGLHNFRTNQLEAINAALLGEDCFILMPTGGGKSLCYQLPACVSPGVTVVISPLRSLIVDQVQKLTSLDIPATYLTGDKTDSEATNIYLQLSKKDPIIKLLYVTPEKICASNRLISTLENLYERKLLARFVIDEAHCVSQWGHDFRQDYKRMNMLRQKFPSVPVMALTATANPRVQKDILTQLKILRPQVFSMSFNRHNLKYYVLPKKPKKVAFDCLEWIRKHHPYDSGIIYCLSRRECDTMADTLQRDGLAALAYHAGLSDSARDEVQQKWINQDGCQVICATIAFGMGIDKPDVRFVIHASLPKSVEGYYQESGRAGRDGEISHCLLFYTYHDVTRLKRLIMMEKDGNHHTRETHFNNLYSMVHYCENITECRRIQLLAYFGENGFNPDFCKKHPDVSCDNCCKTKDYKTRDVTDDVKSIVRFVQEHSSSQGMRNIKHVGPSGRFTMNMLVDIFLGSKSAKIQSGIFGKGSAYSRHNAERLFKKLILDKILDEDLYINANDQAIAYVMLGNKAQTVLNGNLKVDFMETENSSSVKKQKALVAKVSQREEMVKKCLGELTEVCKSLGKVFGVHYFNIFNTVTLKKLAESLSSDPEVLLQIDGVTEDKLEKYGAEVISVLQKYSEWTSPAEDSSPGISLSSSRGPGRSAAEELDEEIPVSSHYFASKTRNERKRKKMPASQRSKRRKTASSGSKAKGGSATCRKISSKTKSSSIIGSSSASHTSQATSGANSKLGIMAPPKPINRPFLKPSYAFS
Chain of DNA dC->dU-editing enzyme APOBEC-3G (Homo sapiens) (Q9HC16 whole entry, looked up): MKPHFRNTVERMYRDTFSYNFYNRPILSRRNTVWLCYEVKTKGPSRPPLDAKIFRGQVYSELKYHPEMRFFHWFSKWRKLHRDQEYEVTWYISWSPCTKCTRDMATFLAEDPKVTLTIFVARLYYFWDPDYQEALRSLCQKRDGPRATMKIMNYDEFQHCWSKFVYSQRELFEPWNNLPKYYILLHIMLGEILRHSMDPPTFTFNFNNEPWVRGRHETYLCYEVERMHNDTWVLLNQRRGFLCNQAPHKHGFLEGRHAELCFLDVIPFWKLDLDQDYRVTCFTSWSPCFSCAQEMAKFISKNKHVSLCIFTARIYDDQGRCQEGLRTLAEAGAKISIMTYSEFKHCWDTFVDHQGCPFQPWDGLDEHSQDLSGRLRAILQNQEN
Chain of Galactokinase (Homo sapiens) (P51570 whole entry, looked up): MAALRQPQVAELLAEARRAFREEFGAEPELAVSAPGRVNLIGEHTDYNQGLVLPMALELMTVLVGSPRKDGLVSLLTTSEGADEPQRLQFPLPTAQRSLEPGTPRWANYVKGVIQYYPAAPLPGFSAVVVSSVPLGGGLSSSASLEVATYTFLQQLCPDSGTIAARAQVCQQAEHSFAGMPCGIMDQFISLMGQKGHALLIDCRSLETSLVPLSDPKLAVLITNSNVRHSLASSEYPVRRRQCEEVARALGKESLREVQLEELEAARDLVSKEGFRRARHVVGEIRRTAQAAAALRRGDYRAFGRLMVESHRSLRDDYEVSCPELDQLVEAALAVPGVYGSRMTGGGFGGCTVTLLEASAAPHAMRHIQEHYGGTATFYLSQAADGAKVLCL
Chain of M-phase phosphoprotein 8 (Homo sapiens) (Q99549 whole entry, looked up): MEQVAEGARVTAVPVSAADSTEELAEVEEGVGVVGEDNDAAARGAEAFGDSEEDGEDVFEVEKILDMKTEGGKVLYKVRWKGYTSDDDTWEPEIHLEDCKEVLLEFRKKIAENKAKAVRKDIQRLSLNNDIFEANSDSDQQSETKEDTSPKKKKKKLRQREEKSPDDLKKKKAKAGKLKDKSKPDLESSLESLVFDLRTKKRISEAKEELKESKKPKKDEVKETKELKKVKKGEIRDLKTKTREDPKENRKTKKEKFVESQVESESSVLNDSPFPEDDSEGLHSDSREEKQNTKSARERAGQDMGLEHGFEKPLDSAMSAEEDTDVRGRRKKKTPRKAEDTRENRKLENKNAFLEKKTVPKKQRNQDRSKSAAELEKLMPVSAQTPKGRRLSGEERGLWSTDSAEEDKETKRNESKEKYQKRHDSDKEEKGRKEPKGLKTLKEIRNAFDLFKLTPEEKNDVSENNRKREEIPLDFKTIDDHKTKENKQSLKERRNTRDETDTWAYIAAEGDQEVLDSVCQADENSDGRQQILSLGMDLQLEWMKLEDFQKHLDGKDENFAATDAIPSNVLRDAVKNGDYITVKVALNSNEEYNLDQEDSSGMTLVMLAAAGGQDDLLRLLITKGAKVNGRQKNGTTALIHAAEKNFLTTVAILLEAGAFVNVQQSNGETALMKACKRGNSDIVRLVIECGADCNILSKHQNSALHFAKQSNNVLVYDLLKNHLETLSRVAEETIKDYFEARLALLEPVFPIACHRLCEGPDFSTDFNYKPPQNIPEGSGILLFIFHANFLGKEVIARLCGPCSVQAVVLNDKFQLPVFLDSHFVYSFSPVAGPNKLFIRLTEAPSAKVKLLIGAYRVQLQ

Cc1ccc(OCC(O)C(C)NC(C)C)c2c1CCC2 (stereo not drawn)
active: Potency [4] 2.82 µM | Potency [5] 2.82 µM | Potency [6] 11.2 µM | Potency [7] 12.6 µM | Potency [8] 1.58 µM | Potency [9] 11.2 µM
inactive: outcome [1] | Potency [2] | Potency [3] | outcome [10] | Potency [11] | Potency [12] | Potency [13] | Potency [14] | outcome [15] | activation [16] 2.81% | outcome [17] | outcome [18] | Potency [19] | Potency [20]

COc1ccc(/C=C\C(=O)Nc2ccccc2C(=O)O)cc1OC
inactive: activity change, negative = inhibition [21] -10.8% | Potency [22] | activity change, negative = inhibition [23] -3.53% | activity, negative = inhibition [24] 7.79% | Potency [25] > 46 µM | Potency [26] > 46 µM | Potency [27] | Potency [28] | Potency [29] | Potency [30] | Potency [31] | Potency [20] | max response [32] -9.06%
